Measured values from PMC8384837, “Expanding the binding specificity for RNA recognition by a PUF domain”.

Experiments:
Experiment in all cases: yeast three-hybrid, YBZ-1, SC-Leu-His + 0.5 mM 3-AT, 4 days
Settings in all cases: tags: N-Gal4 AD-HA kept; label: inside an RPR1-promoter hybrid RNA with tandem MS2 sites; ssRNA
PUM1 PUF domain R5-RGQ = PUM1 PUF domain R5-RGQ (Homo sapiens, UniProt Q14671 828-1176, C1007R;R1008G)
Outline: (§1)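 The interaction score is the log change in variant frequency from input to selection. Scores were computed in log2 with a pseudocount of 1 for absent variants, using Illumina sequencing of PCR-amplified repeat regions. The input came from four days on SC-Leu and the selection from four days on SC-Leu-His + 0.5 mM 3-AT. The cells were strain YBZ-1 (LexA–MS2 coat fusion, HIS3 reporter) co-expressing Pumilio-1 PUF domain libraries and matching RNA elements from a centromeric plasmid.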

PUM1 PUF domain R3-RTH = PUM1 PUF domain R3-RTH (Homo sapiens, UniProt Q14671 828-1176, C935R;R936T;Q939H)
Outline: as §1

PUM1 PUF domain R6-VWK = target: T1, PUM1 PUF domain R6-VWK (Homo sapiens, UniProt Q14671 828-1176, N1043V;Y1044W;Q1047K)
T1 sequence: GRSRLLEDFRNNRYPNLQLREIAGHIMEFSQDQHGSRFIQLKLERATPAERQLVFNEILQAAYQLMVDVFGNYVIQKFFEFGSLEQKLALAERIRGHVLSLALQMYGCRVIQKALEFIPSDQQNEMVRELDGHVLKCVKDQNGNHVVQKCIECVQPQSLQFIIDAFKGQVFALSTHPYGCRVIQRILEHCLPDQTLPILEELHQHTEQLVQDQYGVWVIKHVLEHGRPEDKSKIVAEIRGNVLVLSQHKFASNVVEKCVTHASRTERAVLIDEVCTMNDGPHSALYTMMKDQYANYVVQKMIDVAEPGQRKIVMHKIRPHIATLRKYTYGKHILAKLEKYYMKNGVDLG
Outline: as §1

GGCUAGAACUAGUGGAUCCCCCGGCGCCCGGCGGCUCGAGCCCGGGUAAGUGUUAAUAGUCUGCAUGCCGCCGGGCGCCAUGCCUGCAGGUCGACUCUAGAAAACAUG
binding signal (PUM1 PUF domain R5-RGQ): 4.2 log2 enrichment (interaction score)

GGCUAGAACUAGUGGAUCCCCCGGCGCCCGGCGGCUCGAGCCCGGGUAAGUGUCAAUAGUCUGCAUGCCGCCGGGCGCCAUGCCUGCAGGUCGACUCUAGAAAACAUG
binding signal (PUM1 PUF domain R5-RGQ): 2.62 log2 enrichment (interaction score)

GGCUAGAACUAGUGGAUCCCCCGGCGCCCGGCGGCUCGAGCCCGGGUAAGUGUAAUUAGUCUGCAUGCCGCCGGGCGCCAUGCCUGCAGGUCGACUCUAGAAAACAUG
binding signal (PUM1 PUF domain R3-RTH): 3.6 log2 enrichment (interaction score)

GGCUAGAACUAGUGGAUCCCCCGGCGCCCGGCGGCUCGAGCCCGGGUAAGUGAAAAUAGUCUGCAUGCCGCCGGGCGCCAUGCCUGCAGGUCGACUCUAGAAAACAUG
binding signal (PUM1 PUF domain R6-VWK): 7.03 log2 enrichment (interaction score)
